Measurements published in the supplement of paper PMC10127200.
Where a name gives a salt, the structure may show the parent alone.

Assays:
Assay in all cases: Euclidean distance of Cell Painting phenotypic profile (signed KS, 77 features) to DMSO centroid (dimensionless distance); 5 or 10 uM (library dependent); higher = stronger phenotypic change vs DMSO (phenoactivity)
Conditions in all cases: 48 h
786-O = tested on: 786-O
In short: (§1)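 Harmony extracted 77 features from 20X confocal images (9 fields/well) of stained cells, scoring each as a signed Kolmogorov-Smirnov statistic against same-plate vehicle wells. The cells, five cancer lines and a healthy fibroblast line, had received library compounds for 48 h at 10 or 5 uM depending on library, with 0.1% DMSO final. Phenoactivity is the Euclidean distance from each plate-position-corrected, correlation-weighted, top-dose replicate-averaged profile to the median vehicle profile.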

A549 = tested on: A549
In short: as §1

DU145 = tested on: DU145
In short: as §1

FB = tested on: FB
In short: as §1

HEPG2 = tested on: HEPG2
In short: as §1

OVCAR4 = tested on: OVCAR4
In short: as §1

SMILES	Euclidean distance (786-O)	Euclidean distance (A549)	Euclidean distance (DU145)	Euclidean distance (FB)	Euclidean distance (HEPG2)	Euclidean distance (OVCAR4)
O=c1[nH]c(=O)n([C@H]2C[C@H](O)[C@@H](CO)O2)cc1C(F)(F)F [Trifluridine]	2.89	3.28	2.74	1.07	3.56	2.85
Cc1ccc(=O)n(-c2ccccc2)c1 [Pirfenidone]	1.25	0.718	1.64	0.845	0.297	1.38
CCn1c(=O)c(-c2cc(NC(=O)Nc3ccccc3)c(F)cc2Br)cc2cnc(NC)cc21 [Ripretinib (DCC-2618)]	2.86	3.27	2.91	3.89	2.27	3.18
CN(C)[C@@H]1C(O)=C(C(N)=O)C(=O)[C@@]2(O)C(O)=C3C(=O)c4c(O)ccc(Cl)c4[C@@](C)(O)[C@H]3C[C@@H]12 [Chlortetracycline HCl]	1.45	0.912	1.04	0.904	0.464	1.05
Cc1cc(C)cc(OCC2CNC(=O)O2)c1 (stereo not drawn) [Metaxalone]	0.96	0.856	0.745	0.753	0.417	1.15
CC(C(=O)O)c1ccc(CC2CCCC2=O)cc1 (stereo not drawn) [Loxoprofen]	1.12	0.954	0.808	1.12	0.384	0.794
CCC[C@H](N[C@@H](C)C(=O)N1[C@H](C(=O)O)C[C@@H]2CCCC[C@@H]21)C(=O)OCC [Perindopril Erbumine]	1.37	0.943	1.24	0.906	1.41	0.854
Cc1ccc(-c2ncc(Cl)cc2-c2ccc(S(C)(=O)=O)cc2)cn1 [Etoricoxib]	0.705	0.64	0.802	1.09	0.559	0.802
COCCOc1cnc2ccn([C@H](C)c3nnc4c(F)cc(-c5cnn(C)c5)cn34)c(=O)c2c1	1.01	1.18	1.5	1.29	1.39	1.46
CC(C)N1CCN(c2ccc(OCC3COC(Cn4cncn4)(c4ccc(Cl)cc4Cl)O3)cc2)CC1 (stereo not drawn) [Terconazole]	1.82	2.07	1.88	1.04	0.664	1.06
COc1ccc(C(=O)c2ccccc2)c(O)c1 [Oxybenzone]	1.07	0.943	0.824	1.34	0.753	1.32
O=C(Nc1c[nH]nc1-c1nc2ccc(CN3CCOCC3)cc2[nH]1)NC1CC1	3.05	3.01	3	2.87	2.74	2.7
COc1ccc(COc2cc3oc(=O)c4cc(C(C)O)ccc4c3cc2OC)cc1 (stereo not drawn) [Palomid 529 (P529)]	1.8	1.25	1.29	1.02	1.33	1.06
Cc1nc2c([nH]1)-c1ccccc1N(C(=O)c1ccc(NC(=O)c3ccccc3-c3ccccc3)cc1)CC2 [Conivaptan HCl]	1.3	1.1	1.42	1.28	1.72	1.57
CC(CN1c2ccccc2Sc2ccccc21)N(C)C (stereo not drawn) [Promethazine HCl]	0.72	0.962	1.47	1.72	0.856	1.1
Cc1ccnc2c1NC(=O)c1cccnc1N2C1CC1 [Nevirapine]	1.2	0.789	0.803	0.827	1.93	0.872
CC(C)CN(C[C@@H](O)[C@H](Cc1ccccc1)NC(=O)O[C@H]1CO[C@H]2OCC[C@H]21)S(=O)(=O)c1ccc(N)cc1 [Darunavir Ethanolate]	0.575	0.867	1.31	0.84	0.355	0.797
CC1(C)CC[C@]2(NC(=O)C(C)(F)F)CC[C@]3(C)[C@H](C(=O)C=C4[C@@]5(C)C=C(C#N)C(=O)C(C)(C)[C@@H]5CC[C@]43C)[C@@H]2C1 [Omaveloxolone (RTA-408)]	6.36	4.96	6.92	7.18	5.59	6.32
C[C@@H]1CCO[C@H]2Cn3cc(C(=O)NCc4ccc(F)cc4F)c(=O)c(O)c3C(=O)N12 [Dolutegravir Sodium]	0.603	0.757	0.904	0.594	0.621	0.881
CCCCCCCCCCCCCCCCOc1nc2ccc(C)cc2c(=O)o1 [Cetilistat]	1	1.33	0.996	0.737	0.864	0.764
CN1CCN(C2=Nc3ccccc3Oc3ccc(Cl)cc32)CC1 [Loxapine Succinate]	0.937	0.901	1.33	0.885	0.582	0.838
CC(C)(Oc1ccc(Cl)cc1)C(=O)OCCOC(=O)c1cccnc1 [Etofibrate]	0.948	0.732	0.949	1.01	0.725	0.894

SMILES	Euclidean distance (786-O)	Euclidean distance (A549)	Euclidean distance (DU145)	Euclidean distance (FB)	Euclidean distance (HEPG2)	Euclidean distance (OVCAR4)
N=C(N)c1ccc(OCCCCCOc2ccc(C(=N)N)cc2)cc1 [Pentamidine]	1.54	2.11	1.64	0.958	2.12	1.65
CC[C@H]1OC(=O)[C@H](C)[C@@H](O[C@H]2C[C@@](C)(OC)[C@@H](O)[C@H](C)O2)[C@H](C)[C@@H](O[C@@H]2O[C@H](C)C[C@H](N(C)C)[C@H]2O)[C@](C)(O)C[C@@H](C)CN(C)[C@H](C)[C@@H](O)[C@]1(C)O [Azithromycin Dihydrate]	1.29	1.33	1.5	1.18	1.71	1.15
Cc1cc(C#N)cc(C)c1Oc1nc(Nc2ccc(C#N)cc2)nc(N)c1Br [Etravirine (TMC125)]	1.93	2.85	1.7	0.981	2.06	1.73
Cc1cc(/C=C/C#N)cc(C)c1Nc1ccnc(Nc2ccc(C#N)cc2)n1 [Rilpivirine]	1.85	2.11	1.55	1.69	0.573	0.925
Clc1ccc2nsnc2c1NC1=NCCN1 [Tizanidine]	1.07	0.538	0.815	0.569	0.572	0.608
CC(C)(C)c1nc(-c2cccc(NS(=O)(=O)c3c(F)cccc3F)c2F)c(-c2ccnc(N)n2)s1 [Dabrafenib Mesylate]	1.18	1.23	1.47	3.79	1.3	1.47
CC(C)OC(=O)C1=CN(C(=O)c2ccc(F)c(F)c2)CC(C)(C)c2c1[nH]c1ccccc21	0.816	0.896	0.818	0.982	1.22	1.07
Nc1c(Br)cc(Br)cc1CN[C@H]1CC[C@H](O)CC1 [Ambroxol]	1.17	0.59	0.867	0.611	0.645	0.78
O=C(O)c1cccnc1 [Nicotinic Acid]	1.53	0.435	1.08	0.953	1.92	1.03
O=C(O)/C=C/c1ccc(Cn2ccnc2)cc1 [Ozagrel]	1.04	0.773	1.51	0.921	0.736	1.43
CC(=O)Nc1cccc(-n2c(=O)n(C3CC3)c(=O)c3c(Nc4ccc(I)cc4F)n(C)c(=O)c(C)c32)c1	3.52	3.28	3.33	3.79	1.56	1.94
C[C@]12CCC(=O)C=C1C=C[C@@H]1[C@@H]2CC[C@@]2(C)[C@H]1CC[C@@]21CCC(=O)O1 [Canrenone]	1.64	0.961	1.1	1.33	1.24	1.05
Cc1nc(C(=O)NCC(=O)O)c(O)c2ccc(Oc3ccccc3)cc12	1.71	1.55	1.53	2.88	1.32	1.92
COc1ccc2cc3[n+](cc2c1OC)CCc1cc2c(cc1-3)OCO2 [Berberine]	1.31	1.85	0.876	1.96	1.57	1.4
CS(=O)(=O)c1ccc(-c2cnc(N)c(C(=O)Nc3ccccc3)n2)cc1	0.811	2.05	1.29	1.27	1.07	1.23
NCC[C@H](O)C(=O)N[C@@H]1C[C@H](N)[C@@H](O[C@H]2O[C@H](CN)[C@@H](O)[C@H](O)[C@H]2O)[C@H](O)[C@H]1O[C@H]1O[C@H](CO)[C@@H](O)[C@H](N)[C@H]1O [Amikacin hydrate]	1.52	1.1	0.584	1.08	1.29	1.07
O=C1CN2Cc3c(ccc(Cl)c3Cl)N=C2N1 [Anagrelide HCl]	0.871	0.869	0.905	1.18	1.01	1.53
COc1ccc(-c2cnc3c(-c4cccc5ncccc45)cnn3c2)cc1	0.556	0.926	1.07	0.678	0.785	0.818
C[C@H]1O[C@@H](O[C@H]2CC[C@@]3(C)[C@@H](CC[C@]4(C)[C@@H]3C=C[C@]35OC[C@@]6(CCC(C)(C)C[C@H]63)[C@@H](O)C[C@]54C)[C@]2(C)CO)[C@H](O)[C@@H](O[C@@H]2O[C@H](CO)[C@@H](O)[C@H](O)[C@H]2O)[C@H]1O [Saikosaponin A]	1.06	2.42	2.17	1.52	0.854	2.14
CN(C)c1ccc2nc3ccc(=[N+](C)C)cc-3sc2c1 [Methylene Blue]	2.57	2.62	1.71	3.26	2.63	2.92
Nc1cc(C(F)(F)F)c(-c2nc(N3CCOCC3)nc(N3CCOCC3)n2)cn1 [Bimiralisib (PQR309)]	2.95	2.83	1.83	4.83	2.44	2.86
